ADAM17 inh: inhibitors of human ADAM17; inhibition, % at 6.95 µM; recombinant ADAM17, EDANS/DABCYL FRET peptide cleavage; 370,000 tested, 0.83% active;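 active = inhibition above the mean of compounds lying between control limits plus 3 SD, set per campaign, cut at about 8.5% in these data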
Target sequence (P78536 215-824 limits assumed): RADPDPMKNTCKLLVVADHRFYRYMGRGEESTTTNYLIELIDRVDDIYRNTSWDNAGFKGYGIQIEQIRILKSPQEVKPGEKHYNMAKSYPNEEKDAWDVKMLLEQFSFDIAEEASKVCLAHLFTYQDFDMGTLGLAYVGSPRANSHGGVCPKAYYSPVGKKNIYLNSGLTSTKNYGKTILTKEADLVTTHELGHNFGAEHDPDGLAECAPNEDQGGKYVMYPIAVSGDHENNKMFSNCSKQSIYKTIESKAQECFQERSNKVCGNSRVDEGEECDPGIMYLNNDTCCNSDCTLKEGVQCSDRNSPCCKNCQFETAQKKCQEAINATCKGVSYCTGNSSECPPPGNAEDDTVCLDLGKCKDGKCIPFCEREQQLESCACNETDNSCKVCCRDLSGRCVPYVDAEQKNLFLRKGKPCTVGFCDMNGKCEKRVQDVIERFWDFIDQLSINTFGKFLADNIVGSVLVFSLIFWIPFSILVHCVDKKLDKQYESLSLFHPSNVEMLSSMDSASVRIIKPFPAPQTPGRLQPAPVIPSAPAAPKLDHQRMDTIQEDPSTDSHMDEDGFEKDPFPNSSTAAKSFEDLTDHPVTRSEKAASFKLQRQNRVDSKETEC
KLK7 zymogen act: activates the human kallikrein-7 zymogen | purified proKLK7, EDANS-DABCYL substrate fluorescence; 100% is mature enzyme control, 0% vehicle | activation, % at 7 µM | 370,000 tested, 0.9% active | P49862 | AID 652039;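 active = activation above the mean of all tested compounds plus 3 SD, computed per campaign excluding outliers beyond control limits, cut at about 13% in these data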
sPLA2-III inh: Blocks human group III sPLA2 activity | Q9NZ20 | QFRET BODIPY PC-A2 liposome hydrolysis, fluorescence | inhibition, % at 12.2 µM | 370,000 tested, 0.56% active;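 active = inhibition above mean plus 3 SD of compounds lying within the high and low control bounds, cut at about 19% in these data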
CendR NRP1 mod: alters CendR peptide binding to human NRP-1. O14786. FAM-RPARPAR peptide binding to NRP-1, fluorescence polarization. inhibition, % at 25 µM. 360,000 tested, 0.85% active. AID 602438;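 active = inhibition or corrected inhibition above about 18%, plus a signal ratio from 0.5 to 1.5, limit read from the data, passing the limit was not always enough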
ADAM10 inh: ADAM10 inhibition, QFRET primary screen; O14672; recombinant ADAM10, EDANS/DABCYL FRET peptide cleavage, 3 h; inhibition, % at 7 µM; 370,000 tested, 0.62% active;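 active = inhibition above a per-campaign cutoff equal to the mean of compounds falling between control-based bounds plus 3 SD, cut at about 20% in these data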
ADAM10 confirm: human ADAM10 inhibition, confirmation; shares compounds with ADAM10 inh; ADAM10 QFRET peptide cleavage, EDANS fluorescence; inhibition, % at 6.95 µM; 2,100 tested, 1% active; AID 743208;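 active = inhibition above about 20% chosen separately for each screening run, limit read from the data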
ADAM17 ctr: inhibits human ADAM17 in ADAM10 exosite counter-screen; shares compounds with ADAM10 inh; ADAM17 QFRET peptide cleavage, EDANS fluorescence; inhibition, % at 6.95 µM; 2,100 tested, 0.5% active; AID 743214;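 active = mean triplicate inhibition above the solvent-only control wells' mean plus 3 SD, cut at about 12% in these data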
ADAM10 counter: counter-screen for ADAM17 exosite inhibitors: inhibitors of human ADAM10. shares compounds with ADAM17 inh. AID 743256. 2,900 tested, 47% active. inhibition, % at 6.95 µM. recombinant ADAM10, EDANS/DABCYL FRET peptide cleavage, 3 h;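 active = mean inhibition over the triplicate runs exceeds the activity threshold set in the earlier primary screen, cut at about 20% in these data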
ADAM17 confirm: human ADAM17 inhibition, confirmation. shares compounds with ADAM17 inh. recombinant ADAM17, EDANS/DABCYL QFRET peptide cleavage. 2,900 tested, 65% active. inhibition, % at 6.95 µM;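 active = mean inhibition across replicates above the hit cutoff set in the primary screen, cut at about 8.5% in these data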
Of the large screens only hits and unclear results are named; the others gave an inactive call (follow-up assays come after a bar, where shown); ! = not active in a repeat. Hits are enriched below; roughly 3.4% of the tested compounds scored in any of these assays.

Cc1ccc(-c2ccc(CN3C(CC(C)C)C(=O)N(Cc4cn(CCC5OCCO5)nn4)CCS3(=O)=O)cc2)cc1 (centres undefined)	ADAM17 inh 9.8, ADAM10 inh 26.1 | ADAM10 confirm inactive | ADAM17 ctr inactive | ADAM10 counter 26.0 | ADAM17 confirm 23.0
Cc1nc2cc(C(=O)N3CCN(C(=O)OCc4ccccc4)CC3)ccc2n1C1CCCC1	none (no result: CendR NRP1 mod)
O=C(NC1CCCC1)N1CCC(c2nc3ccc(Cl)cc3[nH]2)CC1	none (no result: CendR NRP1 mod)
COCOCCn1cc(CN2CCS(=O)(=O)N(Cc3ccc(-c4ccc(Cl)c(Cl)c4)cc3)C(C(C)C)C2=O)nn1 (centres undefined)	ADAM17 inh 9.1, ADAM10 inh 26.6 | ADAM10 confirm inactive | ADAM17 ctr inactive | ADAM10 counter 28.2 | ADAM17 confirm 19.8
Nc1[nH]c(C(=O)c2ccccc2)c(-c2cccc(C(F)(F)F)c2)c1C(=O)NCCc1c[nH]c2ccccc12	ADAM17 inh 9.0, ADAM10 inh 24 (no result: CendR NRP1 mod) | ADAM10 confirm inactive | ADAM17 ctr inactive | ADAM10 counter 27 | ADAM17 confirm 14
CC(C)CNc1ccc2c(c1)OC[C@H](C)NS2(=O)=O	none (no result: CendR NRP1 mod)
O=S1(=O)c2ccc(Br)cc2OC2CCCC[C@@H]2N1Cc1ccccc1 (some centres undefined)	none (no result: CendR NRP1 mod)
S=C(Nc1cccc(Cl)c1)OC1CCC12CCC(c1ccccc1)CC2 (centres undefined)	none (no result: CendR NRP1 mod)
O=C(Nc1ccccc1)OC1CCC2CC1CCC2OC(=O)Nc1ccccc1 (centres undefined)	ADAM17 inh 12, ADAM10 inh 24 | ADAM10 confirm inactive | ADAM17 ctr inactive | ADAM10 counter 38 | ADAM17 confirm 18
Cc1ccc(S(=O)(=O)N2CCOCC2)cc1NC(=O)COC(=O)CSc1ccc(Br)cc1C	ADAM17 inh 13, ADAM10 inh 21 | ADAM10 confirm inactive | ADAM17 ctr inactive | ADAM10 counter 20 | ADAM17 confirm 11
CCN(CC)S(=O)(=O)c1cccc(NC(=O)Nc2cccc(C(F)(F)F)c2)c1	ADAM17 inh 11.1, ADAM10 inh 30.2 | ADAM10 confirm inactive | ADAM17 ctr inactive | ADAM10 counter 55.3 | ADAM17 confirm 29.1
Cc1n[nH]c(C)c1S(=O)(=O)NCCc1c[nH]c2ccccc12	none (no result: CendR NRP1 mod)
N#CC1=C(N)NC(SCC(=O)c2ccc(Br)cc2)=C(C#N)C12CCCCC2	ADAM17 inh 12.6, ADAM10 inh 21.8 | ADAM10 confirm inactive | ADAM17 ctr inactive | ADAM10 counter 41.7 | ADAM17 confirm 18.6
Cc1ccc(Nc2nnc(SCC(=O)Nc3cccc(S(=O)(=O)N4CCCCC4)c3)s2)cc1	ADAM17 inh 11, ADAM10 inh 27 | ADAM10 confirm inactive | ADAM17 ctr inactive | ADAM10 counter 30 | ADAM17 confirm 17
O=C(c1ccccc1[N+](=O)[O-])N1N=C(c2ccccc2)CC1(O)C(F)(F)F (centres undefined)	none
CN(Cc1ccccc1)C(=O)Cn1nnc(-c2ccccc2)c1COc1ccc2ccccc2c1	ADAM17 inh 20.3, ADAM10 inh 34.2 | ADAM10 confirm inactive | ADAM17 ctr inactive | ADAM10 counter 25.0 | ADAM17 confirm 15.6
CCC(=O)N1CCc2cc(S(=O)(=O)N3CCc4ccccc43)ccc21	none
CCOc1cc(-c2nc(-c3ccccc3)c(-c3cc([N+](=O)[O-])ccc3C)[nH]2)ccc1O	ADAM17 inh 12, ADAM10 inh 31 | ADAM10 confirm inactive | ADAM17 ctr inactive | ADAM10 counter 21 | ADAM17 confirm 12
Cc1cc(OCC(=O)N2CCC(C(=O)O)CC2)c2c(C)cc(=O)oc2c1	none
Cc1cccc(OCCCN2CCC(C(O)(c3ccccc3)c3ccccc3)CC2)c1	none (no result: CendR NRP1 mod)
COc1ccccc1CC1(C)C(=O)Nc2ccc(S(=O)(=O)NC3CCCCC3)cc21 (centres undefined)	none
CCCCC[C@@H](C)N1C[C@H](COCc2ccccc2)Oc2cc(N3CCC[C@@H]3CO)ccc2S1(=O)=O	ADAM17 inh 8.7, ADAM10 inh 21 | ADAM10 confirm inactive | ADAM17 ctr inactive | ADAM10 counter inactive | ADAM17 confirm 10
O=C1C(Nc2ccc(O)cc2)=C/C(=N/S(=O)(=O)c2cccs2)c2ccccc21	none
Cc1ccc(NC(=S)NC(=O)C2CCCCC2)c(Br)c1	ADAM17 inh 14.8, ADAM10 inh 33.3 | ADAM10 confirm inactive | ADAM17 ctr inactive | ADAM10 counter inactive | ADAM17 confirm 9.3
C=CC(=O)Nc1cccc(Oc2cc(Cl)nc3[nH]ccc23)c1	ADAM17 inh 10.9, ADAM10 inh 20.8 | ADAM10 confirm inactive | ADAM17 ctr inactive | ADAM10 counter inactive | ADAM17 confirm 10.1
Cc1ccc(NC(=S)NNC(=O)CCn2cc(C)cn2)cc1	none
CC(=O)N1C[C@@H](c2c[nH]c3ccccc23)C=C[C@H]1C(=O)NS(=O)(=O)c1ccc(C)cc1	none (no result: CendR NRP1 mod)
CCCCC[C@H](C)N1C[C@H](COCc2ccccc2)Oc2cc(N3CC[C@@H](O)C3)ccc2S1(=O)=O	none
CC(C)(C)c1ccc(OCCC(=O)Nc2cccc(S(=O)(=O)N3CCOCC3)c2)cc1	ADAM17 inh 15, ADAM10 inh 32 | ADAM10 confirm inactive | ADAM17 ctr inactive | ADAM10 counter 32 | ADAM17 confirm 19
O=C(CNc1cc(S(=O)(=O)N2CCCC2)ccc1OCC(F)(F)F)Nc1cccc(C(F)(F)F)c1	ADAM17 inh 10.7, ADAM10 inh 26.0 | ADAM10 confirm inactive | ADAM17 ctr inactive | ADAM10 counter 40.6 | ADAM17 confirm 17.4
COc1cc([N+](=O)[O-])ccc1NC(=O)CCCOc1cccc(C)c1C	ADAM17 inh 12, ADAM10 inh 22 | ADAM10 confirm inactive | ADAM17 ctr inactive | ADAM10 counter inactive | ADAM17 confirm 10
CN1C(=O)C[C@@](C#N)(C(=O)NCc2ccccc2)[C@H]1c1ccccc1	none (no result: CendR NRP1 mod)
COCCCNC(=O)C[C@H]1C[C@@]2(C(=O)OC)C(=C[C@H](COCc3ccccc3)O[C@@H]2C)N(Cc2cccc3ccccc23)C1=O	none (no result: CendR NRP1 mod)
O=C(NCCc1c[nH]c2ccccc12)c1ccc(Sc2ccccc2Cl)c([N+](=O)[O-])c1	ADAM17 inh 9.1, ADAM10 inh 22.9 (no result: CendR NRP1 mod) | ADAM10 confirm inactive | ADAM17 ctr inactive | ADAM10 counter 26.9 | ADAM17 confirm 18.9

Screening data: PubChem BioAssay, several laboratories
